Holding throughout (experiment): yeast three-hybrid, YBZ-1, SC-Leu-His + 0.5 mM 3-AT, 4 days
Common to all, as to conditions: tags: N-Gal4 AD-HA kept; label: inside an RPR1-promoter hybrid RNA with tandem MS2 sites; ssRNA

The target in assay [1] is PUM1 PUF domain R8-FFR (Homo sapiens, UniProt Q14671 828-1176, N1122F;Y1123F;Q1126R). An outline of the steps:
(§1)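 Pumilio-1 PUF domain libraries, randomized at the three base-contacting residues of each repeat, were co-expressed with matching RNA elements from a centromeric plasmid in strain YBZ-1, which carries a LexA–MS2 coat fusion and a HIS3 reporter. Transformants grew for four days on SC-Leu (input) or on SC-Leu-His + 0.5 mM 3-AT (selection), and the repeat regions were PCR-amplified and Illumina-sequenced. The interaction score is the log change in variant frequency from input to selection. That logarithm is base 2, with a pseudocount of 1 where a variant was absent.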

The target in assay [2] is PUM1 PUF domain R8-LFR (Homo sapiens, UniProt Q14671 828-1176, N1122L;Y1123F;Q1126R). An outline of the steps:
as §1

For assay [3], the target named is T1, PUM1 PUF domain R6-AYR (Homo sapiens, UniProt Q14671 828-1176, N1043A;Q1047R).
T1 sequence: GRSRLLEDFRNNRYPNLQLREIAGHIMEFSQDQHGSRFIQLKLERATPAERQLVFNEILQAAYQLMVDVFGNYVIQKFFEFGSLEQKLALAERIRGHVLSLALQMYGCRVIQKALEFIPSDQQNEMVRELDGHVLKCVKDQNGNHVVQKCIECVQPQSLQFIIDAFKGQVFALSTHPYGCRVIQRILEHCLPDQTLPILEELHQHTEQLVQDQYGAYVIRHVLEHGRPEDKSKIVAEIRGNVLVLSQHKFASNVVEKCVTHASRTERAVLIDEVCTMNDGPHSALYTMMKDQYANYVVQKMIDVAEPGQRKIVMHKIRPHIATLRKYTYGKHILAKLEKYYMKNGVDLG
An outline of the steps:
as §1

Assay [4] concerns the target PUM1 PUF domain R8-SYP (Homo sapiens, UniProt Q14671 828-1176, N1122S;Q1126P). The essentials: as §1
Assay [5] has as its target T2, PUM1 PUF domain R6-FYL (Homo sapiens, UniProt Q14671 828-1176, N1043F;Q1047L).
T2 sequence: T1 sequence with A216F, R220L
The essentials:
as §1

Assay [6] deals with PUM1 PUF domain R5-GTE (Homo sapiens, UniProt Q14671 828-1176, C1007G;R1008T;Q1011E). An outline of the steps:
as §1

For assay [7], the target named is PUM1 PUF domain R7-QRK (Homo sapiens, UniProt Q14671 828-1176, S1079Q;N1080R;E1083K). An outline of the steps: as §1
Assay [8] addresses PUM1 PUF domain R3-IWK (Homo sapiens, UniProt Q14671 828-1176, C935I;R936W;Q939K). The essentials:
as §1

Assay [9] has as its target PUM1 PUF domain R3-TVE (Homo sapiens, UniProt Q14671 828-1176, C935T;R936V;Q939E). An outline of the steps:
as §1

Numbering of substitutions follows the chain as printed.

For the sequence “GGCUAGAACUAGUGGAUCCCCCGGCGCCCGGCGGCUCGAGCCCGGGUAAGCGUAAAUAGUCUGCAUGCCGCCGGGCGCCAUGCCUGCAGGUCGACUCUAGAAAACAUG”, the binding signal in assay [1] was 4.67 log2 enrichment (interaction score); in assay [2] it was 4.59 log2 enrichment (interaction score).

With “GGCUAGAACUAGUGGAUCCCCCGGCGCCCGGCGGCUCGAGCCCGGGUAAGUGUAAAUAGUCUGCAUGCCGCCGGGCGCCAUGCCUGCAGGUCGACUCUAGAAAACAUG”, the binding signal is 4.42 log2 enrichment (interaction score) in [1]; 6.13 log2 enrichment (interaction score) in assay [3]; 4.16 log2 enrichment (interaction score) in assay [4]; 3.73 log2 enrichment (interaction score) in assay [5]; 4.31 log2 enrichment (interaction score) in assay [2].

For the sequence “GGCUAGAACUAGUGGAUCCCCCGGCGCCCGGCGGCUCGAGCCCGGGUAAGUGUGAAUAGUCUGCAUGCCGCCGGGCGCCAUGCCUGCAGGUCGACUCUAGAAAACAUG”, in assay [6], the binding signal is 3.8 log2 enrichment (interaction score).

Regarding “GGCUAGAACUAGUGGAUCCCCCGGCGCCCGGCGGCUCGAGCCCGGGUAAGUGCAAAUAGUCUGCAUGCCGCCGGGCGCCAUGCCUGCAGGUCGACUCUAGAAAACAUG”, the binding signal in assay [3] was 3.72 log2 enrichment (interaction score).

In the case of “GGCUAGAACUAGUGGAUCCCCCGGCGCCCGGCGGCUCGAGCCCGGGUAAGUAUAAAUAGUCUGCAUGCCGCCGGGCGCCAUGCCUGCAGGUCGACUCUAGAAAACAUG”, the binding signal in assay [7] is 3.05 log2 enrichment (interaction score).

Regarding “GGCUAGAACUAGUGGAUCCCCCGGCGCCCGGCGGCUCGAGCCCGGGUAAGUCUAAAUAGUCUGCAUGCCGCCGGGCGCCAUGCCUGCAGGUCGACUCUAGAAAACAUG”, the binding signal in [7] was 2.27 log2 enrichment (interaction score).

“GGCUAGAACUAGUGGAUCCCCCGGCGCCCGGCGGCUCGAGCCCGGGUAAGUGUAAUUAGUCUGCAUGCCGCCGGGCGCCAUGCCUGCAGGUCGACUCUAGAAAACAUG”: in assay [8], the binding signal is 3.81 log2 enrichment (interaction score).

In the case of “GGCUAGAACUAGUGGAUCCCCCGGCGCCCGGCGGCUCGAGCCCGGGUAAGUGUAAGUAGUCUGCAUGCCGCCGGGCGCCAUGCCUGCAGGUCGACUCUAGAAAACAUG”, in assay [9], the binding signal is 6.09 log2 enrichment (interaction score).

Source of the values: paper PMC8384837, “Expanding the binding specificity for RNA recognition by a PUF domain”.
